Data published in PubChem BioAssay (NCATS).
Inconclusive results are not listed. A call without a number means that no potency is given here. The source made the active and inactive calls. The call rests on the fitted dose curve; in most records, active means well fitted inhibition curve with a large enough effect; inconclusive means small, poorly fitted or top-dose-only effect; inactive means flat fitted curve, though single readings scatter.

How the values were obtained:
Assay in all cases: qHTS profiling for inhibitors of Plasmodium falciparum proliferation (AID 504749); further: nearly all actives have a fitted effect of over 60% in size
Conditions in all cases: P. falciparum in erythrocytes, SYBR Green DNA, 72 h; series mostly up to 28.7 µM
[1] = test system: DIV17
Outline: (§1)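 Three-day growth assay of blood-stage parasites in erythrocytes (0.3% parasitemia, 2.5% hematocrit) at 37 C, 5% CO2, quantified by SYBR Green DNA staining after overnight detergent lysis.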

[2] = test system: DIV30
Outline: as §1

[3] = test system: Dd2
Outline: as §1

[4] = test system: ECU
Outline: as §1

[5] = test system: FAB9
Outline: as §1

[6] = test system: GB4
Outline: as §1

[7] = test system: HB3
Outline: as §1

[8] = test system: ICS
Outline: as §1

[9] = test system: JCK
Outline: as §1

[10] = test system: N140
Outline: as §1
Potency means the concentration at half of the fitted maximal effect.

SMILES	Potency [1]	Potency [2]	Potency [3]	Potency [4]	Potency [5]	Potency [6]	Potency [7]	Potency [8]	Potency [9]	Potency [10]
CC(C)Cc1ccc(C(C)C(=O)O)cc1 (configuration not stated)	inactive	inactive	inactive	inactive	inactive	inactive	inactive	inactive	inactive	inactive
CS(=O)(=O)CCNCc1ccc(-c2ccc3ncnc(Nc4ccc(OCc5cccc(F)c5)c(Cl)c4)c3c2)o1	inactive	inactive	inactive	inactive	inactive	inactive	inactive	inactive	inactive	inactive
C[C@](N)(Cc1ccc(O)c(O)c1)C(=O)O	inactive	inactive	inactive	inactive	inactive	inactive	inactive	inactive	inactive	inactive
CN(CCOc1ccc(NS(C)(=O)=O)cc1)CCc1ccc(NS(C)(=O)=O)cc1	inactive	inactive	inactive	inactive	inactive	inactive	inactive	inactive	inactive	inactive
CN1C(C(=O)Nc2ccccn2)=C(O)c2ccccc2S1(=O)=O	inactive	inactive	inactive	inactive	inactive	inactive	inactive	inactive	inactive	inactive
NCCCCCC(=O)O	inactive	inactive	inactive	inactive	inactive	inactive	inactive	inactive	inactive	inactive
Cc1cn([C@H]2C[C@H](N=[N+]=[N-])[C@@H](CO)O2)c(=O)[nH]c1=O	inactive	inactive	inactive	inactive	inactive	inactive	inactive	inactive	inactive	inactive
NC(=O)OCC(COC(N)=O)c1ccccc1	inactive	inactive	inactive	inactive	inactive	inactive	inactive	inactive	inactive	inactive
CC(=O)OCC(CCn1cnc2cnc(N)nc21)COC(C)=O	inactive	inactive	inactive	inactive	inactive	inactive	inactive	inactive	inactive	inactive
CC[N+](CC)(CC)CCOc1cccc(OCC[N+](CC)(CC)CC)c1OCC[N+](CC)(CC)CC	inactive	inactive	inactive	inactive	inactive	inactive	inactive	inactive	inactive	inactive
N[C@@H](Cc1c[nH]c2ccc(O)cc12)C(=O)O	inactive	inactive	inactive	inactive	inactive	inactive	inactive	inactive	inactive	inactive
NCCc1cnc[nH]1	inactive	inactive	inactive	inactive	inactive	inactive	inactive	inactive	inactive	inactive
NC(=O)NO	inactive	inactive	inactive	inactive	inactive	inactive	inactive	inactive	inactive	inactive
Clc1ccccc1C(c1ccccc1)(c1ccccc1)n1ccnc1	287 nM (active)	228 nM (active)	708 nM (active)	158 nM (active)	1780 nM (active)	809 nM (active)	501 nM (active)	126 nM (active)	708 nM (active)	224 nM (active)
Cc1cnc(C(=O)NCCc2ccc(S(=O)(=O)NC(=O)NC3CCCCC3)cc2)cn1	inactive	inactive	inactive	inactive	inactive	inactive	inactive	inactive	inactive	inactive
CCOC(=O)c1ncn2c1CN(C)C(=O)c1cc(F)ccc1-2	inactive	inactive	inactive	inactive	inactive	inactive	inactive	inactive	inactive	inactive
O=c1c(-c2ccc(O)cc2)coc2cc(O)cc(O)c12	inactive	inactive	inactive	inactive	inactive	inactive	inactive	inactive	inactive	inactive
CS(=O)(=O)Nc1ccc([N+](=O)[O-])cc1Oc1ccccc1	inactive	inactive	inactive	inactive	inactive	inactive	inactive	inactive	inactive	inactive
Cn1c(=O)c2[nH]cnc2n(C)c1=O	inactive	inactive	inactive	inactive	inactive	inactive	inactive	inactive	inactive	inactive
Clc1ccc2nsnc2c1NC1=NCCN1	inactive	inactive	inactive	inactive	inactive	inactive	inactive	inactive	inactive	inactive
CCCNCC(O)COc1ccccc1C(=O)CCc1ccccc1 (configuration not stated)	536 nM (active)	1690 nM (active)	1000 nM (active)	708 nM (active)	1780 nM (active)	675 nM (active)	2000 nM (active)	251 nM (active)	3550 nM (active)	355 nM (active)

SMILES	Potency [1]	Potency [2]	Potency [3]	Potency [4]	Potency [5]	Potency [6]	Potency [7]	Potency [8]	Potency [9]	Potency [10]
O=C1N(c2ccccc2)c2ccccc2C1(Cc1ccncc1)Cc1ccncc1	inactive	inactive	inactive	inactive	inactive	inactive	inactive	–	inactive	inactive
Cn1c(=O)c2c(ncn2C)n(C)c1=O	inactive	inactive	inactive	inactive	inactive	inactive	inactive	inactive	inactive	inactive
CC(C)C(=O)Nc1ccc([N+](=O)[O-])c(C(F)(F)F)c1	inactive	inactive	inactive	inactive	inactive	inactive	inactive	inactive	inactive	inactive
COc1nc(C)nc(Cl)c1NC1=NCCN1	inactive	inactive	inactive	inactive	inactive	inactive	inactive	inactive	inactive	inactive
NCCS(=O)(=O)O	inactive	inactive	inactive	inactive	inactive	inactive	inactive	inactive	inactive	inactive
NS(=O)(=O)c1cc2c(cc1Cl)NCNS2(=O)=O	inactive	inactive	inactive	inactive	inactive	inactive	inactive	inactive	inactive	inactive
Cc1ccc(C(=O)Nc2ccc(S(=O)(=O)O)c3cc(S(=O)(=O)O)cc(S(=O)(=O)O)c23)cc1NC(=O)c1cccc(NC(=O)Nc2cccc(C(=O)Nc3cc(C(=O)Nc4ccc(S(=O)(=O)O)c5cc(S(=O)(=O)O)cc(S(=O)(=O)O)c45)ccc3C)c2)c1	inactive	inactive	inactive	inactive	inactive	inactive	inactive	inactive	inactive	inactive
CN1CCN2c3ccccc3Cc3ccccc3C2C1 (configuration not stated)	inactive	inactive	inactive	inactive	inactive	inactive	inactive	inactive	inactive	inactive
Nc1nc2c(ncn2COC(CO)CO)c(=O)[nH]1	inactive	inactive	inactive	inactive	inactive	inactive	inactive	inactive	inactive	inactive
Cc1cn([C@H]2C=C[C@@H](CO)O2)c(=O)[nH]c1=O	inactive	inactive	inactive	inactive	inactive	inactive	inactive	inactive	inactive	inactive
COc1cc2c(c(OC)c1OC)-c1ccc(OC)c(=O)cc1[C@@H](NC(C)=O)CC2	inactive	inactive	inactive	inactive	inactive	inactive	inactive	inactive	inactive	inactive
Cn1cnc2c1c(=O)[nH]c(=O)n2C	inactive	inactive	inactive	inactive	inactive	inactive	inactive	inactive	inactive	inactive
CC(C)(Oc1ccc(C2CC2(Cl)Cl)cc1)C(=O)O (configuration not stated)	inactive	inactive	inactive	inactive	inactive	inactive	inactive	inactive	inactive	inactive
Cc1cc(C(C)(C)C)c(O)c(C)c1CC1=NCCN1	inactive	inactive	inactive	inactive	inactive	inactive	inactive	inactive	inactive	inactive
CN(C)c1nc(N(C)C)nc(N(C)C)n1	inactive	inactive	inactive	inactive	inactive	inactive	inactive	inactive	inactive	inactive
CCOC(=O)C(C)(C)Oc1ccc(Cl)cc1	inactive	inactive	inactive	inactive	inactive	inactive	inactive	inactive	inactive	inactive
COc1ccc2[nH]cc(CCNC(C)=O)c2c1	inactive	inactive	inactive	inactive	inactive	inactive	inactive	inactive	inactive	inactive
COc1ccccc1OCC(O)CN1CCN(CC(=O)Nc2c(C)cccc2C)CC1 (configuration not stated)	inactive	inactive	inactive	inactive	inactive	inactive	inactive	inactive	inactive	inactive
CNCCCC12CCC(c3ccccc31)c1ccccc12	10700 nM (active)	–	–	inactive	inactive	8490 nM (active)	inactive	–	inactive	inactive
O=C(c1ccc(OCCN2CCCCC2)cc1)c1c(-c2ccc(O)cc2)sc2cc(O)ccc12	15100 nM (active)	–	14100 nM (active)	–	–	8490 nM (active)	7080 nM (active)	2000 nM (active)	–	11200 nM (active)
